Test [1] is described as follows: ATG_CRE_CIS: Attagene CIS-FACTORIAL HepG2 Assay for human cAMP Responsive Element (CRE) binding protein 3 (AID 2282926). Particulars: HepG2 CRE cis-reporter, Attagene multiplexed mRNA; actives raise or lower the signal. The method, boiled down: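 Cells carrying cis-regulated reporter constructs respond through their own endogenous factors. After 24 h treatment, RNA is reverse-transcribed, amplified, labelled and sized by capillary electrophoresis; up- and down-regulation are both scored against vehicle.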

The nature of test [2]: ATG_CMV_CIS: Attagene CIS-FACTORIAL HepG2 Assay for human CMV (Internal Marker) (AID 2282928).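 Further: endpoint acts as a background internal control marker rather than a target.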 Particulars: HepG2 CMV promoter reporter, transcription factor profiling; actives raise or lower the signal. The method, boiled down:
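Readout: fluorescent reporter cDNA fragments separated by capillary electrophoresis after RT-PCR and HpaI cut. Cells: HepG2 carrying transfected cis-promoter reporter constructs, dosed 24 h. Endpoint serves as background internal-marker control, fit bidirectionally versus DMSO.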

Test [3] in a line: ATG_DR4_LXR_CIS: Attagene CIS-FACTORIAL HepG2 Assay for human Liver X Receptor (LXR), DR4 submotif (AID 2282929). Particulars: HepG2 Attagene DR4 cis-reporter, mRNA transcription; actives raise or lower the signal. Summed up:
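Total RNA from 24 h-treated, MRTU-transfected HepG2 cells underwent reverse transcription, PCR, fluorescent primer extension and restriction digestion before capillary electrophoresis. Both increases and decreases in reporter signal were fitted against DMSO.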

Test [4] concerns the target Aryl hydrocarbon receptor (Homo sapiens) (UniProt P35869). In words: ATG_Ahr_CIS: Attagene CIS-FACTORIAL HepG2 Assay for human Aryl Hydrocarbon Receptor (Ahr) (AID 2282930). Particulars: HepG2 AhR cis-factorial reporter transcription; actives raise or lower the signal. Summed up: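 HepG2, transient MRTU (cis) transfection, 24 h exposure. RNA → cDNA → PCR → 6-FAM primer extension → HpaI 2 h 37 C → CE. Fit: bidirectional, DMSO baseline.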

A short description of test [5]: ATG_AP_1_CIS: Attagene CIS-FACTORIAL HepG2 Assay for human Activator Protein 1 (AP-1) (AID 2282931). Particulars: HepG2 Attagene cis-factorial AP-1 reporter mRNA; actives raise or lower the signal. The method, boiled down: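 HepG2, transient cis-reporter transfection; 24 h; readout RT-PCR/CE fluorescence; DMSO baseline, gain and loss fitted.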
Test [6] in a line: ATG_AP_2_CIS: Attagene CIS-FACTORIAL HepG2 Assay for human Activator Protein 2 (AP-2) (AID 2282932). Particulars: HepG2 AP-2 cis-reporter, Attagene transcription factor profiling; actives raise or lower the signal. Summed up:
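Endogenous transcription factor activity is reported through transfected multiplex reporter constructs in HepG2, after 24 h of compound exposure. Transcripts were quantified by RT-PCR and capillary electrophoresis of fluorescent fragments. Bidirectional fit against DMSO.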

Test [7] is described as follows: ATG_BRE_CIS: Attagene CIS-FACTORIAL HepG2 Assay for human Bone Morphogenetic Protein (BMP) Response Element (BRE) (AID 2282933). Particulars: HepG2 BMP response element reporter, Attagene transcription factor profiling; actives raise or lower the signal. The method, boiled down: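 After a 24 h chemical treatment, transiently transfected HepG2 cells were lysed for RNA; reporter transcripts were quantified by fluorescent RT-PCR and capillary electrophoresis, normalised to DMSO.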

Test [8] concerns the target Retinoic acid receptor alpha (Homo sapiens) (UniProt P10276). In words: ATG_DR5_RAR_CIS: Attagene CIS-FACTORIAL HepG2 Assay for human Retinoic Acid Receptor Alpha (RARE), DR5 submotif (AID 2282934).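 On AC50: reporter responds to endogenous RAR alpha beta and gamma in HepG2 not RARA alone.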 Particulars: HepG2 Attagene cis-factorial RARE DR5 reporter, mRNA; actives raise or lower the signal. The method, boiled down: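 HepG2, transient cis-reporter transfection, 24 h exposure. mRNA readout: RT-PCR, FAM label, HpaI cut, capillary electrophoresis. DMSO baseline, gain/loss fitting.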

The target in test [9] is Transcription factor E2F1 (Homo sapiens) (UniProt Q01094). Put plainly: ATG_E2F_CIS: Attagene CIS-FACTORIAL HepG2 Assay for human E2F Transcription Factor 1 (AID 2282935). Particulars: HepG2 Attagene cis-reporter, E2F reporter RNA transcripts; actives raise or lower the signal. Summed up: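 Gain or loss of reporter transcript, fitted against DMSO, reflects E2F1-driven transcription. Transiently transfected HepG2 dosed 24 h before RNA isolation. Quantified by fluorescent RT-PCR products separated by capillary electrophoresis.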
Transcription factor E2F1 (Homo sapiens), sequence (Q01094 whole entry, looked up): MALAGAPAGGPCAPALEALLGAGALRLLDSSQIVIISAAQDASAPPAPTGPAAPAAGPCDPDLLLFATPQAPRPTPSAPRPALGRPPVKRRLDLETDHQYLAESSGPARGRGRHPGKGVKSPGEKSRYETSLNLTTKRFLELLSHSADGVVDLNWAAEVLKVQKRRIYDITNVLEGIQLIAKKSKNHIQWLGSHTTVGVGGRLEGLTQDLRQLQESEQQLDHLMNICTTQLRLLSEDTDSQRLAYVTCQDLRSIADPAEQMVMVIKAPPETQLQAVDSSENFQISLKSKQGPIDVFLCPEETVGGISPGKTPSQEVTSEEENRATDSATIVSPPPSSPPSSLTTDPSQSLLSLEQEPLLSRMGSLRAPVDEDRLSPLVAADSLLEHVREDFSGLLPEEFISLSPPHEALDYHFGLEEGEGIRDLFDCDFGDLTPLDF

Test [10] addresses CCAAT/enhancer-binding protein beta (Homo sapiens) (UniProt P17676). Put plainly: ATG_C_EBP_CIS: Attagene CIS-FACTORIAL HepG2 Assay for human CCAAT/Enhancer Binding Protein (C/EBP) beta (AID 2282927). Particulars: HepG2 Attagene cis-factorial transcription factor reporter; actives raise or lower the signal. Summed up: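 Changes in reporter mRNA, rather than exogenous chimeric receptor activity, reflect native C/EBP signalling in transfected HepG2 cells dosed for 24 h; transcripts are detected by RT-PCR and capillary electrophoresis.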

Activity calls are given as the source filed them. How the source made its calls: active means hit-call score of the fitted dose curve at least 0.9, where 1 is the maximum; inactive means score below 0.9.

CCAAT/enhancer-binding protein beta (Homo sapiens), sequence (P17676 whole entry, looked up): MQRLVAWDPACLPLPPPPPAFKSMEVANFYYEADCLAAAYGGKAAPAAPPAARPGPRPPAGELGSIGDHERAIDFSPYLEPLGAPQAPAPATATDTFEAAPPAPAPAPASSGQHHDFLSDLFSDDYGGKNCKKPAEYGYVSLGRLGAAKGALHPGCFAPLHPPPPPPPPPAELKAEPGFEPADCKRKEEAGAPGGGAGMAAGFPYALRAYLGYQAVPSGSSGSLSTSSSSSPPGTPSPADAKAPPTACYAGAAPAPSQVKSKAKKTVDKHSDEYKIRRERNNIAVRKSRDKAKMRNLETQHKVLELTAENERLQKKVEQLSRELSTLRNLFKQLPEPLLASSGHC
Retinoic acid receptor alpha (Homo sapiens), sequence (P10276 whole entry, looked up): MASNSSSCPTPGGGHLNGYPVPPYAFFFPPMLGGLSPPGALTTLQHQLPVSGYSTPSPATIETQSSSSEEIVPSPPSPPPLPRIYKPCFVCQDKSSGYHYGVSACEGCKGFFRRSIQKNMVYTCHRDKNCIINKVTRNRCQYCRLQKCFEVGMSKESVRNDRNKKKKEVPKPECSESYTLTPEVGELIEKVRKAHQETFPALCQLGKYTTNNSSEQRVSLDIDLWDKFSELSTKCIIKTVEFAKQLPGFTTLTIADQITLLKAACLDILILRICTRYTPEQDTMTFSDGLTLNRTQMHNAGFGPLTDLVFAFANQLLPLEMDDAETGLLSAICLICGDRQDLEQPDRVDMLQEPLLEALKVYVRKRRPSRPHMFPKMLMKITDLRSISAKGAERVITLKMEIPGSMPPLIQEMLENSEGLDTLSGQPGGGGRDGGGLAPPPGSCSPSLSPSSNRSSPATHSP
Aryl hydrocarbon receptor (Homo sapiens), sequence (P35869 whole entry, looked up): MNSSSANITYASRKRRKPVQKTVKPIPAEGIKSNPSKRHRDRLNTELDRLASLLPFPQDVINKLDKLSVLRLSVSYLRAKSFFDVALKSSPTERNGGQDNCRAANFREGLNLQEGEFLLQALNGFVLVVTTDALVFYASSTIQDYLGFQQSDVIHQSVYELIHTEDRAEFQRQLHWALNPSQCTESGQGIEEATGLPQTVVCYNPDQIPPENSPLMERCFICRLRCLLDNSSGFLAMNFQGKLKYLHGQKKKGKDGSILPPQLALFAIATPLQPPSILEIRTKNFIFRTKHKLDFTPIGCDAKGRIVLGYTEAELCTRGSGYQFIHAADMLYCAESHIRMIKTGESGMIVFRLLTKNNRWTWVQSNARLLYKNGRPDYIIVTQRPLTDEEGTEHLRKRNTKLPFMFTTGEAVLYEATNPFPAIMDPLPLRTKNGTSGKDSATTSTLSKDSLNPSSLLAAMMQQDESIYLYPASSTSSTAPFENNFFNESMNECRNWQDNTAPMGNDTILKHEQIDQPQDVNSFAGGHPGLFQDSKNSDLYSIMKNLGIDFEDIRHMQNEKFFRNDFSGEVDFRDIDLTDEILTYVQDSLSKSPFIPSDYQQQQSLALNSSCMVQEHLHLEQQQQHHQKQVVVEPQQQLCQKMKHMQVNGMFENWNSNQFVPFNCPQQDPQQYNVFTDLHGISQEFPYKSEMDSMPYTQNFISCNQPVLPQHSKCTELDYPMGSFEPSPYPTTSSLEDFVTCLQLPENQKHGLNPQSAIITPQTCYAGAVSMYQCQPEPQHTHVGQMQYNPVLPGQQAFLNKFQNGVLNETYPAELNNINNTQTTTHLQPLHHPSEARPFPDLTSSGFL

Take `ClC1=C(Cl)[C@]2(Cl)[C@@H]3[C@@H](Cl)[C@H]4O[C@H]4[C@@H]3C1(Cl)C2(Cl)Cl`: the molecule was classed as inactive in test [1], in [4], in test [6], in test [7] and in [9]. The AC50 in test [2] was 33.7 µM (active); in test [3], 8.22 µM (active); in test [5], 35.9 µM (active); in test [8] it was 3.4 µM (active).

Regarding `CCNc1nc(NC(C)C)nc(SC)n1`, the molecule was classed as inactive in test [1], in test [10], in test [2], in test [3], in test [4] and in [5]. Further, the molecule was classed as inactive in [6] and in test [9].

In the case of `Cc1ccccc1O`, the molecule was classed as inactive in [1], in test [2], in [3], in test [4], in test [6] and in test [8]. Further, the molecule was classed as inactive in test [9]. For the same molecule, the AC50 in test [5] was 140 µM (active).

For `ClC1=C(Cl)[C@]2(Cl)[C@@H]3[C@@H]4C[C@@H]([C@H]5O[C@@H]45)[C@@H]3[C@@]1(Cl)C2(Cl)Cl`, the outcome in test [1], in test [2], in test [4], in [5], in test [6] and in test [7] was inactive. In addition, the molecule was called inactive in test [9]. Further, the AC50 is 16.7 µM (active) in test [3] and 0.571 µM (active) in [8].

Turning to `CCOC(=O)C(O)(c1ccc(Cl)cc1)c1ccc(Cl)cc1`, the call in [1], in test [2], in [5], in test [6], in [8] and in test [9] was inactive. Moreover, the AC50 in test [3] was 8.72 µM (active); in test [4], 8.63 µM (active).

Take `CCSC(=O)N(CC)C1CCCCC1`: the outcome in test [1], in test [2], in [3], in test [4], in test [5] and in test [6] was inactive. The call in [7] and in [9] was inactive.

Take `CC1=C2C[C@H]3[C@@H](CC=C4C[C@@H](O)CC[C@@]43C)[C@@H]2CC[C@]12O[C@@H]1C[C@H](C)CN[C@H]1[C@H]2C`: the call in test [1], in [2], in test [4], in test [5], in test [6] and in [8] was inactive. The result in test [9] was inactive. The AC50 in [3] and in test [7] was 13.3 µM (active) each time.

Take `ClC1=C(Cl)[C@]2(Cl)[C@@H]3[C@H]4C[C@H]([C@@H]5O[C@H]45)[C@@H]3[C@@]1(Cl)C2(Cl)Cl`: the outcome in [1], in [2], in test [4], in test [5], in [6] and in test [7] was inactive. Moreover, the molecule was called inactive in test [9]. Further, the AC50 is 5.08 µM (active) in test [3] and 1.14 µM (active) in [8].

Take `Cc1ccccc1CO[C@@H]1C[C@@]2(C(C)C)CC[C@]1(C)O2`: the molecule was classed as inactive in test [1], in test [2], in test [3], in test [4], in test [5] and in test [6]. In addition, the result in test [8] and in test [9] was inactive.

In the case of `c1ccc(-c2ccccc2)cc1`, the molecule was classed as inactive in test [1], in test [2], in test [3], in [4], in [5] and in test [6]. The result in test [7], in [8] and in test [9] was inactive.

As for `CN(C)c1nc(=O)n(C2CCCCC2)c(=O)n1C`, the call in test [1], in test [2], in test [3], in test [4], in test [5] and in test [6] was inactive. Further, the outcome in [7] and in test [9] was inactive.

As to `O=NN(c1ccccc1)c1ccccc1`, the outcome in test [1], in test [10], in test [2], in test [3], in test [4] and in [6] was inactive. The molecule was classed as inactive in [8] and in test [9]. Besides, the AC50 in test [5] was 118 µM (active).

Take `Cc1ccc(O)c(C)c1`: the outcome in test [1], in test [2], in test [3], in [4], in test [5] and in [6] was inactive. For the same molecule, the result in [8] and in test [9] was inactive.

Regarding `Clc1ccc(C(c2ccccc2Cl)C(Cl)(Cl)Cl)cc1` (configuration not stated), the outcome in test [1], in [4], in test [6], in [7], in test [8] and in [9] was inactive. For the same molecule, the AC50 in [2] was 37.5 µM (active) [middle of 4 runs]; in [5], 40.4 µM (active) [middle of 4 runs].

Regarding `C=CC(N)=O`, the outcome in [1], in [10], in test [2], in test [4], in test [5] and in test [6] was inactive. For the same molecule, the result in test [8] and in test [9] was inactive. Besides, in [3], the AC50 is 47.6 µM (active).

Take `Cc1cccc([N+](=O)[O-])c1`: the outcome in [1], in test [2], in test [3], in test [4], in [5] and in test [6] was inactive. The outcome in test [7], in test [8] and in test [9] was inactive.

On to `Cc1ccccc1[N+](=O)[O-]`, for which the call in [1], in [2], in test [3], in [4], in test [5] and in [6] was inactive. Further, the result in [8] and in test [9] was inactive.

As to `CC(c1ccc(O)cc1)(c1ccc(O)cc1)c1ccc(O)cc1`, the AC50 in test [1] was 8.32 µM (active); in [2] it was 20.2 µM (active); in test [3] it was 7.38 µM (active); in [5], 17.9 µM (active); in test [6], 18.1 µM (active); in [7] it was 18.3 µM (active). In addition, the molecule was classed as inactive in test [4], in [8] and in test [9].

`CCCCCCOC(=O)c1ccccc1C(=O)OCCCCCC`: the result in test [1], in [2], in test [3], in [4], in test [6] and in test [7] was inactive. The call in [8] and in test [9] was inactive. In addition, the half-maximal activity concentration (AC50) in test [5] was 45.3 µM (active).

A word on the AC50: it is the concentration giving half of the maximal activity seen.

The values are drawn from PubChem BioAssay (EPA / NIEHS).
